Measurements: PubChem BioAssay (NCI)
Compounds without any hit were thinned out: in the full panel of roughly 79,000, 15% have a hit. A number with no mark means an inactive call. The source made the active and inactive calls. Rule as the data show it: active = growth inhibition above about 70%; inactive = the rest.

Key:
[1] = NCI Yeast Anticancer Drug Screen. Data for the rad50 strain (AID 155);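 also: 0% = growth of vehicle-only cultures of the same strain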; conditions: S. cerevisiae rad50 strain growth inhibition; at 50.0 µM; active compounds read high
In short: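 A DNA repair-deficient yeast mutant serves as the test organism; compound-induced growth inhibition is calculated against vehicle-treated cells.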

[2] = NCI Yeast Anticancer Drug Screen. Data for the mec2-1 strain (AID 157); conditions: S. cerevisiae mec2-1 strain, at 50.0 µM, active compounds read high
In short: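 Growth inhibition is read against vehicle-treated controls after compound exposure of the mec2-1 yeast strain, which is defective in DNA damage repair or cell cycle control.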

[3] = NCI Yeast Anticancer Drug Screen. Data for the sgs1 mgt1 strain (AID 161);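 also: 0% = growth of cultures given vehicle only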; conditions: S. cerevisiae sgs1 mgt1 strain, at 50.0 µM, active compounds read high
In short: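 Growth of a repair-deficient yeast mutant was monitored after compound treatment and expressed as inhibition relative to vehicle-treated cultures.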

[4] = NCI Yeast Anticancer Drug Screen. Data for the cln2 rad14 strain (AID 165);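 also: 0% = growth equal to vehicle treated cultures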; conditions: S. cerevisiae cln2 rad14 strain, at 50.0 µM, active compounds read high
In short: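 Growth inhibition, relative to vehicle-treated controls, is the read-out. The test organism is a yeast strain with defined genetic alterations, cln2 rad14.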

[5] = NCI Yeast Anticancer Drug Screen. Data for the bub3 strain (AID 167); conditions: S. cerevisiae bub3 mutant strain, at 50.0 µM, active compounds read high
In short: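 Inhibition values come from growth of compound-treated mutant yeast normalised to vehicle-treated controls.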

[6] = NCI Yeast Anticancer Drug Screen. Data for the mlh1 rad18 strain (AID 175); conditions: S. cerevisiae mlh1 rad18 strain growth inhibition; at 50.0 µM; active compounds read high
In short: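 Cells of a genetically altered yeast strain, deficient in DNA damage repair, were treated with compound. Their growth was then compared with that of vehicle-treated cultures to give inhibition.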

| Structure (SMILES) | growth inhibition [1] | growth inhibition [2] [%] | growth inhibition [3] [%] | growth inhibition [4] [%] | growth inhibition [5] [%] | growth inhibition [6] [%] |
| --- | --- | --- | --- | --- | --- | --- |
| CC(CN(C)C)C(/C=C/c1ccccc1)=N\Nc1ccccc1 (configuration not stated) | -5.7% | 23.4 | 7.85 | -6.3 | -2.1 | 3.25 |
| O=C(OCCc1ccccc1)C(O)c1ccccc1 (configuration not stated) | 11.3% | -6.05 | 3 | 10.7 | 6.6 | -1.3 |
| CCCCCCNC(=O)NC | -2.3% | -11.5 | -16.8 | -36.2 | -21.1 | -7.05 |
| COc1cccc(S(=O)(=O)c2c(C)cc(C)cc2C)c1 | -12.7% | -12.6 | -12.8 | -42 | 1.1 | -12.8 |
| CNc1c(C)cc(C#N)cc1C | 7.45% | 1.25 | -10.6 | 0.2 | -4.7 | -5.4 |
| COc1ccc(C2c3cc4c(cc3OC(O)(CO)C2C(=O)O)OCO4)c(OC)c1OC (configuration not stated) (tested in a mixture with another compound) | 0.2% | -4 | 6 | -15.5 | -18.3 | 9.65 |
| Cc1cn(C2CC(O)C(CO)O2)c(=O)nc1NCC12CC3CC(CC(C3)C1)C2 (configuration not stated) | -1.7% | 11.8 | -1.1 | -1.1 | -0.8 | -2.25 |
| CCCCN(Cc1ccccc1)C(=O)NC(C)(C)C | 2.15% | 33.9 | 8.1 | 3.45 | 25.8 | 18.6 |
| COc1ccc(/C=N/n2cnc3c(c2=O)S/C(=C2/SC(=S)N(c4ccc(C)cc4)C2=O)N3c2ccccc2)cc1 | -29.5% | -57.2 | -12.8 | -75 | -25.9 | -11.9 |
| Nc1n[nH]c(CCCCc2nc(N)n[nH]2)n1 | -23.2% | -24.4 | -2.55 | -39.8 | -4.25 | -1.9 |
| CC(C)C1CCC(O)CC1 (configuration not stated) | -14.5% | 1.9 | -3.55 | -32.2 | 10.3 | 9.05 |
| CN1CCCCC(C#N)(c2ccccc2)CC1 (configuration not stated) | -5.25% | 14.1 | 7.85 | -2.2 | 0.8 | 21.4 |
| CCCCCCCCCCCO/N=C\c1c2c(O)c3c(O)c(C)c4c(c3c1O)C(=O)C(C)(O/C=C\C(OC)C(C)C(OC(C)=O)C(C)C(O)C(C)C(O)C(C)/C=C\C=C(\C)C(=O)N2)O4 (configuration not stated) | -4.75% | -4.75 | -13.7 | -9.75 | -5.1 | 26.2 |
| CC(=O)Nc1cc(Cl)c(Oc2ccccc2)cc1[N+](=O)[O-] | 19.2% | 27.9 | 27.7 | 33 | 52 | 14.6 |
| OCC1(CO)CCCO1 | 4.15% | -21.9 | -10.4 | 5.1 | -0.4 | 2.55 |
| CC1CN(c2ccc(Cl)cc2)CC(C)OC(=O)O1 (configuration not stated) | 18.8% | -5.75 | 5.65 | 22.9 | 21.8 | 8.6 |
| O=C(OCC1OC=C(OC(=O)c2ccccc2)C1OC(=O)c1ccccc1)c1ccccc1 (configuration not stated) | 91.8% (active) | 11.7 | 32.3 | 24.9 | -1.85 | 60 |
| COc1ccc(Nc2nc(NNC(=O)Cc3ccccc3)nc(NNC(=O)c3ccncc3)n2)cc1 | 8.5% | 20.1 | 30.1 | 19.2 | 27.2 | 30.4 |
| CC[n+]1c([S-])nn(C)c1-c1cnccn1 | -2.8% | -4.9 | -9.05 | -13.9 | 24 | -12.5 |
| CCC(C)OC(=O)/C(Br)=C1/OC(=O)c2ccccc2-c2ccccc21 (configuration not stated) | -1.55% | -15.8 | -0.35 | -13.4 | -42.5 | -7.2 |
| Cc1cc(C(c2ccccc2)c2cc(C)cc(C(C)(C)CC(C)(C)C)c2O)c(O)c(C(C)(C)CC(C)(C)C)c1 | 3.9% | 5 | -10 | 20.8 | 5.2 | 8 |

| Structure (SMILES) | growth inhibition [1] | growth inhibition [2] [%] | growth inhibition [3] [%] | growth inhibition [4] [%] | growth inhibition [5] [%] | growth inhibition [6] [%] |
| --- | --- | --- | --- | --- | --- | --- |
| Nc1ccc(I)cc1 | -10.8% | -4.05 | -34.6 | -20.8 | -23.2 | -22.1 |
| CCc1nnc2n1N=C(c1ccc(-c3ccccc3)cc1)CS2 | 20.4% | 28.3 | 3.3 | 5.05 | 3.05 | 26.1 |
| Nc1ccc(CC(N)C(=O)O)cc1 (configuration not stated) | -2.7% | -12.8 | -22.3 | -5.6 | -6.55 | -13.3 |
| NC(=O)N/N=C\CC(O)(C(F)(F)Cl)C(F)(F)Cl | -33.9% | -29.2 | -15.6 | -1.5 | 3.2 | -3.1 |
| O/N=C1/CCSc2ccccc21 | 21% | -8.9 | 17.1 | 16.2 | 28.4 | 8.25 |
| CN1CC2(C)OC3(CC2(C)N1C)N(C)N(C)CC3(C)O (configuration not stated) | -12.2% | -1.9 | -12.8 | 40 | 11.8 | -8.95 |
| C=CCNC(=S)NC=C(C(N)=O)C(N)=O | -25.9% | -33 | -22.5 | -19.5 | -4.9 | -19.9 |
| CCCCCCC(=O)c1ccc2ccccc2c1O | 1.6% | -14.8 | 0.55 | -23.9 | 8.8 | -2.55 |
| O=C(Nc1nc2ccccc2n1Cc1ccc(Cl)cc1)C(=O)NC12CC3CC(CC(C3)C1)C2 | -9% | -24.5 | 1 | -0.6 | 6.8 | -8.6 |
| Cn1c(NCCN2CCCCC2)c(C(=O)/C=C/c2ccccc2)c(=O)n(C)c1=O | 15.3% | 19.4 | 8.65 | 17.6 | -1.5 | 20.8 |
| COC(=O)CC(=O)C[P+](c1ccccc1)(c1ccccc1)c1ccccc1 | 6.5% | -19.1 | 14.8 | 18.4 | -18.1 | 5.4 |
| CC1(C)CS(=O)(=O)CC(C)(C)C(=N/N)/C1=N\N | 20.1% | 26.9 | -13.2 | 5.8 | -6.95 | -18.2 |
| O=c1[nH]c(=O)n(C2OC(CF)C(O)C2O)cc1N1CCOCC1 (configuration not stated) | 16.9% | 18 | 18 | 17.7 | 19.5 | 33 |
| CN1C(=O)C(=C2CCCCC2)SC1=S | 0.55% | 7.8 | -11.6 | -4.3 | 2.8 | 2.15 |
| CC(C)(C)c1ccc(OS(=O)(=O)c2ccc(Cl)c(Cl)c2)cc1 | 0.4% | 17.4 | 0.35 | 31.6 | 6.8 | -4.85 |
| Cc1ccc[n+](CCCCCCCC[n+]2cccc(C)c2)c1 | 54.7% | 2.7 | 44.4 | -2.25 | 3.4 | 33.2 |
| COc1ccc(OC)c(NC(=O)CCCC(=O)C(C#N)c2c(Cl)cccc2Cl)c1 (configuration not stated) | 8.6% | 5.5 | -5.7 | -8.05 | 9.2 | -3.5 |
| NC(=O)NCC(N)C(=O)O (configuration not stated) | -4.75% | -5.2 | -2.3 | 1.55 | 1.55 | -1.9 |
| NC(=O)C(O)(c1ccc(Br)cc1)C(Cl)Cl (configuration not stated) | 4.65% | 3.05 | -5.55 | 9.05 | 11.6 | 5.95 |
| Cn1c(=O)c2c(nc(CN3CCOCC3)n2C)n(C)c1=O | -1.35% | -11.2 | 3.55 | -25.4 | 3.6 | 7.2 |
| O=C1COC(=O)/C1=C/c1ccccc1 | -0.4% | -7.85 | -4.75 | 2.3 | -15.8 | -1.05 |
